Source: PubChem
PDI turbidity – blocks human protein disulfide isomerase activity; PDI insulin aggregation turbidity, A650, 90 min; AID 588391; inhibition, % at 10 µM; P07237; 0.052% of 350,000 active;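 active = mean inhibition across replicates of 30% or more, whatever share of single replicates reach that level; inconclusive = mean inhibition below 30% while every single replicate reaches 30%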
DENV2 CPE – protects cells from dengue virus 2 cytopathic effect; DENV2-infected cells, cytopathic effect rescue, plate reader; CPE inhibition, % at 9.99 µM; 1.7% of 350,000 active; AID 651640; in the data active = CPE inhibition above about 20%, passing the limit was not always enough; inconclusive = no clear call, values can overlap the other calls; tested in BHK-21 cells;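 also: 0% = median of neutral control wells and 100% = median of positive control wells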
Rtt109 Vps75 – blocks Candida albicans Rtt109/Vps75 acetyltransferase activity; purified Rtt109/Vps75, ThioGlo CoA-SH fluorescence, 4 h; inhibition, % at 34.9 µM; 0.16% of 330,000 active;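 active = inhibition of at least 50% in every replicate; inconclusive = best replicate reaches 50% inhibition but some replicates fall short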
ERp5 block – ERp5 (human) disulfide isomerase inhibition | Q15084 | ERp5 insulin aggregation, absorbance 650 nm, 90 min | inhibition, % at 9.99 µM | 0.05% of 350,000 active;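 active = mean replicate inhibition above about 25%, with every replicate also reaching it, limit read from the data, passing the limit was not always enough; inconclusive = only one of those two criteria met; inactive = neither criterion met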
Target sequence (Q15084 whole entry, looked up): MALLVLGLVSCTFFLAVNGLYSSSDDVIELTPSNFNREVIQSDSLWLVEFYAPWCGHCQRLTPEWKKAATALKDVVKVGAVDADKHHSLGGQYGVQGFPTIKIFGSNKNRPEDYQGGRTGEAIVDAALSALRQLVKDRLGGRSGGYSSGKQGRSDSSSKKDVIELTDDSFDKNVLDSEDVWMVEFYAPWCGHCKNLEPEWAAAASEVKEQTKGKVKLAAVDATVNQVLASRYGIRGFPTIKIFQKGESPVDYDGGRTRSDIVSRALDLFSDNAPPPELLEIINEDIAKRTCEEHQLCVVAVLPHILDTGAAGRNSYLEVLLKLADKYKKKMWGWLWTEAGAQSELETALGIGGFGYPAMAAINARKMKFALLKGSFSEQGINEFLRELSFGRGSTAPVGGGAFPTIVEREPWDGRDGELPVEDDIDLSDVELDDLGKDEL
SIRT5 inh – sirtuin-5 (human) deacylase inhibition | inhibition, % at 15 µM | Q9NXA8 | AID 652115 | 1.1% of 330,000 active | Purified SirT5, succinyl-peptide AMC, trypsin-coupled fluorescence; in the data active = inhibition above about 15%; inconclusive = no clear call, values can overlap the other calls
Starred values were filed as active, the others as inactive; ? = inconclusive; · = not tested or not shown; ! = a repeat was not active. This is a sample that favours compounds with a hit; in the whole collection about 2.3% have one here.

SMILES | PDI turbidity | DENV2 CPE | Rtt109 Vps75 | ERp5 block | SIRT5 inh
COc1ccc(NC(=O)N(C)C[C@H]2Oc3c(NS(=O)(=O)c4ccc(OC)cc4)cccc3C(=O)N([C@H](C)CO)C[C@@H]2C)cc1 | -24.7 | 28.2*! | 18.6 | -5.9 | 2.6
CCN(C(=O)CSc1nncn1-c1ccccc1)C1CCS(=O)(=O)C1 (configuration not stated) | -5.1 | 85.5* | -18.9 | 6.0 | -0.1
COc1ccc(-c2ccc3c(c2)O[C@@H](CN(C)C)[C@H](C)CN([C@@H](C)CO)S3(=O)=O)cc1 | · | -3.7 | · | -4.2 | -1.3
C[C@@H]1CN([C@@H](C)CO)C(=O)c2cc(NS(=O)(=O)c3ccc(F)cc3)ccc2O[C@H]1CN(C)C(=O)NC1CCCCC1 | · | 34.6* | · | 1.6 | 1.4
N#CCCn1cc(C(=O)CN2C(=O)NC3(CCc4ccccc43)C2=O)c2ccccc21 (configuration not stated) | -6.5 | 33.6* | · | 1.8 | 1.3
CN1C(=O)c2cc(NC(=O)c3cscn3)ccc2OC[C@@H]2O[C@@H](CC(=O)N3CCOCC3)CC[C@H]21 | · | 13.3 | · | -2.7 | 0.6
CCCN1[C@@H]2c3ccc(-c4cccnc4)c(=O)n3C[C@H]1[C@H](CO)[C@H]2C(=O)NCCc1cn(C)cn1 | · | -3.9 | · | 6.0 | -2.0
C[C@@H]1CN([C@@H](C)CO)C(=O)Cc2cc(NC(=O)Cc3ccccc3)ccc2O[C@H]1CN(C)Cc1ccccc1 | · | 10.9 | · | -0.4 | 5.5
O=C1CC(c2ccc(O)c(O)c2)Oc2cc(O)cc(O)c21 (configuration not stated) | · | -4.3 | 3.8 | -1.5 | ·
CCOC(=O)[C@H](O)[C@@H](O)c1cccc([C@H](O)[C@@H](O)C(=O)OCC)c1 | -1.9 | 41.3* | -1.9 | 6.6 | ·
O=C(CC(c1ccco1)S(=O)(=O)c1ccccc1)c1ccccc1 (configuration not stated) | -3.5 | 1.3 | 0.1 | -6.8 | 20.3*
O=C(OCc1ccccc1)N1CCC2CC1c1ccc(N3CCOCC3)cc12 (configuration not stated) | 2.7 | 1.6 | · | 4.3 | ·
COc1ccc(OCC(=O)Nc2ccc(NC(=O)c3cccs3)cc2)cc1 | -6.2 | -0.4 | -8.7 | 1.9 | 102.2*
COc1ccc2c(CN3CCCC3)cc(=O)oc2c1 | · | 3.9 | · | -5.7 | 19.2*
CC1(C)Oc2ccc3ccc(=O)oc3c2C[C@H]1O[C@@H]1O[C@H](CO)[C@@H](O)[C@H](O)[C@H]1O | -2.3 | 41.3* | 5.6 | -2.2 | ·
COC(=O)C(=O)C1CCc2c(Cl)cc(OC)c(OC)c2C1=O (configuration not stated) | 18.0 | 64.7* | -3.3 | 3.6 | -0.2
COCC(=O)N(C)C[C@@H]1Oc2ncc(C#CC(C)(C)O)cc2C(=O)N([C@H](C)CO)C[C@@H]1C | · | 0.3 | · | 2.5 | -1.7
C[C@H](CO)N1C[C@H](C)[C@@H](CN(C)C(=O)Nc2ccccc2)Oc2c(NS(=O)(=O)c3ccc(Cl)cc3)cccc2C1=O | · | -0.7 | · | -4.0 | -0.4
Cc1noc(C)c1S(=O)(=O)Nc1ccc2c(c1)C(=O)N([C@@H](C)CO)C[C@@H](C)[C@H](CN(C)Cc1ccc3c(c1)OCO3)OCCCC[C@H](C)O2 | · | 4.9 | · | -0.6 | 5.3
CCCNC(=O)C[C@@H]1C[C@@H]2c3cc(NC(=O)c4cccnc4)ccc3O[C@@H]2[C@H](CO)O1 | · | 1.6 | · | · | ·
O=C(N[C@@H]1CC[C@H](CCNC(=O)C2CCCCC2)O[C@@H]1CO)c1ccccn1 | · | 148.8* | · | -1.0 | 1.3
COc1cc(NC(C)=O)c2ncccc2c1Br | -4.4 | 89.1* | · | 2.8 | -0.3
CC(=O)OCCCN(C)CC/C=C1/c2ccccc2CSc2ccccc21 | -0.4 | 43.4* | 4.4 | 8.5 | -6.0
C[C@@H]1CCCCO[C@@H](CN(C)CC2CC2)[C@H](C)CN([C@H](C)CO)C(=O)c2cc(NC(=O)Nc3ccccc3)ccc2O1 | · | 40.9* | · | -2.0 | -5.2
COc1ccc(NC(=O)Nc2cccc3c2O[C@H](CN(C)S(=O)(=O)c2ccccc2)[C@@H](C)CN([C@H](C)CO)C3=O)cc1 | 0.9 | -3.5 | 1.2 | -3.5 | 1.5
O=C(NC1CCCC1)N[C@@H]1CC[C@H](CC(=O)N2CCOCC2)O[C@@H]1CO | · | -5.7 | · | 2.6 | 0.4
CN(C)CCCNS(=O)(=O)c1ccc(NC2CCCCCC2)c([N+](=O)[O-])c1 | 4.3 | -8.8 | 9.4 | 1.5 | 28.7*
